Some of the results follow. Unmarked numbers belong to inactive results. No rule for the calls is given here.
experiment: spectral interference with molecular beacon fluorescence, dose response, artefact control for DNMT1 inhibitor project, biochemical, fluorescent molecular beacon (AID 602382); conditions: spectral interference counter-screen

Row | SMILES | IC50
1 | Cc1ccccc1NC(=O)CN1C(=O)N/C(=C\c2cccn2-c2cccc(C(=O)O)c2)C1=O | > 99 µM
2 | COc1ccc(Br)cc1/C=N/Nc1ccc(S(=O)(=O)Nc2ccccc2C(=O)O)cc1[N+](=O)[O-] | > 99 µM
3 | O=C(Oc1ccc(-c2nc(-c3ccccn3)no2)cc1)c1ccccc1 | > 99 µM
4 | CCOC(=O)C(NC(=O)CC(C)C)(Nc1sc2c(c1C(N)=O)CCCC2)C(F)(F)F (stereo not given) | > 99 µM
5 | COc1ccc(Cc2nnc(NC(=O)Cc3cccs3)s2)cc1 | > 99 µM
6 | O=C(COc1ccc(/C=N/NC(=O)c2ccc(O)cc2)cc1)Nc1ccc([N+](=O)[O-])cc1 | > 99 µM
7 | O=C(CSc1nc2ccccc2c(=O)[nH]1)Nc1nc(-c2ccc(Br)cc2)cs1 | > 99 µM
8 | COc1ccc(C(=O)/C=C/c2ccc(-c3ccccc3)cc2)cc1CSCC(=O)O | > 99 µM
9 | Cc1ccc(/C=C/C(=O)Nc2ccc([N+](=O)[O-])c(NC(=O)/C=C/c3ccc(C)o3)c2)o1 | > 99 µM
10 | NC(CSC(c1ccccc1)(c1ccccc1)c1ccc(-c2ccccc2)cc1)C(=O)O (stereo not given) | > 99 µM

— PubChem BioAssay AID602382 (Sanford-Burnham Center for Chemical Genomics, 2012)
